From PubChem BioAssay AID2221 (Broad Institute, 2009) come the findings set out here.

The campaign covered roughly 290,000 compounds. About 2,200 (0.76%) were called active. The sample as a whole holds a higher share of actives than the screen did. Unmarked numbers belong to inactive results. Rule as the data show it: active = inhibition above about 30%; inconclusive = no clear call, values can overlap the other calls; inactive = below that.

Sequence of Protein RecA (Mycobacterium tuberculosis (strain ATCC 25618 / H37Rv)) (P9WHJ3 whole entry, looked up): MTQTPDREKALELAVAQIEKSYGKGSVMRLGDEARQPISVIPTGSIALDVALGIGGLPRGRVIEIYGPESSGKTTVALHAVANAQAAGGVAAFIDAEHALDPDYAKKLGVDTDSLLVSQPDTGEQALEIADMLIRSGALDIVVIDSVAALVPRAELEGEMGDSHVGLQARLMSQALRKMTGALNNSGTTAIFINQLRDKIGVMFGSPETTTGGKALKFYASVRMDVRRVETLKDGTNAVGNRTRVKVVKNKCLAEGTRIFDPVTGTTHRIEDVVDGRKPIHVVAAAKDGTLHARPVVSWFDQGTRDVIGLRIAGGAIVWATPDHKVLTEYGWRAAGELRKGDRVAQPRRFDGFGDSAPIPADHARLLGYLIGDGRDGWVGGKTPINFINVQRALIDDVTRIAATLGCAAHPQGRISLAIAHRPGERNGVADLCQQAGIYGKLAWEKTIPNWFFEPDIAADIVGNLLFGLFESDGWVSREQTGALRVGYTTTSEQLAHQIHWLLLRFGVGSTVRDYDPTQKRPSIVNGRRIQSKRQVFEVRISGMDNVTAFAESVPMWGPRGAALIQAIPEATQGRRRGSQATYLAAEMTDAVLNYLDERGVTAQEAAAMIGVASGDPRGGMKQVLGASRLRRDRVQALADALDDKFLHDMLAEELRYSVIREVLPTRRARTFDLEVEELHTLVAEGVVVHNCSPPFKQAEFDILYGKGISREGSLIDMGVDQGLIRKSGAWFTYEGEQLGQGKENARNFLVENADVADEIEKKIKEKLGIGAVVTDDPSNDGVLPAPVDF

The experiment has as its target Protein RecA (Mycobacterium tuberculosis (strain ATCC 25618 / H37Rv)) (UniProt P9WHJ3). Nature of the experiment: Mtb RecA intein splicing inhibitors, primary screen, biochemical, fluorescence, HTS (AID 2221).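 Also: 0% = vehicle wells and 100% = reference inhibitor control wells.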 The following applies: cell-free RecA intein splicing, hits give high values, concentration not given here.
As usually defined, the inhibition is the change of the read-out against control, counted positive when it falls. Take `CCOC(=O)CSc1nc(C)c(Oc2ccc(Cl)cc2Cl)c(=O)[nH]1`: the inhibition was 1.85%.
Take `CCOc1c(OC)cc(C2C(C#N)=C(N)Oc3n[nH]c(-c4ccncc4)c32)cc1OC` (stereo not drawn): the inhibition was 23.1%.
`COC(=O)C(C)n1cnc2c(nnn2-c2ccc(F)cc2)c1=O` (stereo not drawn): the inhibition is -1.59%.
On to `Cc1nc2ccccc2nc1N/N=C/c1ccc(O)cc1O`, for which the inhibition was 32% (active).
Next, `Cc1cc(C)nc(Nc2cc([N+](=O)[O-])ccc2C)n1`: -2.26%; `CCOc1ccc(NC(=O)c2nc(SCC)ncc2Cl)cc1`: -3.31%.
Next, `Cc1ccccc1Cn1c(=O)[nH]c2ccccc21`: 3.55%; `COc1ccc(C(=O)NC2CC(C)(C)Cc3c2cnn3-c2ccccc2C)o1` (stereo not drawn): 3.96%; `CCc1ccc(C2C(C#N)=C(N)Oc3n[nH]c(CC(=O)OC)c32)cc1` (stereo not drawn): 63.8% (active).
The same measure for `O=C(c1ccc(Cl)cc1)c1cnc(Nc2ccccc2)s1`: -1.16%.
Consider `CCOC(=O)Nc1sc(C(=O)N(C)C)c(C)c1C(=O)OCC`, for which the inhibition was 1.54%.
Consider `Cc1ccc(Nc2ccc(C(N)=O)cc2[N+](=O)[O-])cc1`, for which the inhibition is 2.38%.
The same measure for `O=C(CSc1nc2[nH]ncc2c(=O)[nH]1)Nc1ccc(F)cc1`: -1.71%; for `COc1ccccc1CC(=O)NCCc1c[nH]c2ccccc12`: 3.54%.
Next, `O=C(Nc1n[nH]c(C(F)(F)F)n1)c1cccs1`: 51.9% (active); `CCN=c1sc(C(=O)Nc2ccccc2)c(C)n1CC`: -1.39%; `CCOC(=O)c1c(S(=O)(=O)NCC(=O)Nc2ccc(C)cc2)c(C)n(C)c1C`: -0.878%.
Regarding `N#Cc1c(-c2ccccc2)cc(-c2ccccc2)nc1SCC(=O)O`, the inhibition was 0.292%.
As to `CC(C)(C)n1nc(Cc2cccc3ccccc23)c(C#N)c1N`, the inhibition is 4.34%.
The same measure for `Cc1ccsc1/C=N/Nc1ccc(Cl)nn1`: 0.218%; for `Oc1ccc(N=Cc2sc3ccccc3c2Cl)cc1`: 34.2% (active).
The same measure for `Cn1c(=O)c2sccc2n(Cc2ccc(Br)cc2)c1=O`: 1.32%; for `N#CCc1c(C#N)c(N)nc(N2CCCC2)c1C#N`: 0.638%.
Take `O=C(NC1CCc2ccccc21)C12CN(Cc3ccccc3)CC1C(c1cccc([N+](=O)[O-])c1)=NO2` (stereo not drawn): the inhibition is 8.13%.
Turning to `CCOc1ccc(NC(=O)C2CCN(C(=O)N3CCOc4ccccc43)CC2)cc1`, the inhibition is 2.39%.
The same measure for `CCOc1ccc(-n2c(SCC(N)=O)nnc2-c2ccco2)cc1`: 1.21%; for `COc1ccc(NC2=CC(=S)NC(C)(C)C2)cc1`: 1.09%.
Regarding `C[C@H](NC(=O)C1CCN(S(=O)(=O)c2ccccc2)CC1)C(=O)NCc1ccccc1`, the inhibition is 1.64%.
Next, `CCCNC(=O)CSc1nc(Cc2ccccc2)nc2ccccc12`: 15.4%; `Cc1ccc(-c2nnc(Nc3ccc(C(=O)N(C)C)cc3)c3ccccc23)cc1S(N)(=O)=O`: -0.54%.
Take `Cc1ccc(Nc2cc(C)nc3c(C)ccc([N+](=O)[O-])c23)cc1`: the inhibition is 63.3% (active).
With `O=C(O)C1CCCN(CCC=C(c2ccccc2)c2ccccc2)C1` (stereo not drawn), the inhibition was -1.43%.
The same measure for `O=C(CCC(=O)N/N=C/c1ccc(Br)o1)N/N=C/c1ccc(Br)o1`: -0.217%; for `O=S(=O)(Nc1ccc(O)c2ccccc12)c1ccc(OC(F)(F)F)cc1`: 95.2% (active).
Next, `O=C1N[C@H](Cc2ccccc2)C(=O)N[C@H]1Cc1cn(S(=O)(=O)c2ccccc2)c2ccccc12`: 2.29%; `CCCC(O)(CCC)C(=O)NN(C(=O)CCl)c1cccc(C)c1`: 18.1%.
Consider `CCOC(=O)N1CCC(NC(=O)CCc2ccccc2)CC1`, for which the inhibition was -0.782%.
Consider `O=C(c1ccc(Cl)cc1)n1cnc2ccccc21`, for which the inhibition was 48.8% (active).
For the molecule `Cc1cc(Cl)nc(NC(=O)Nc2cccc(Cl)c2)n1`, the inhibition is -0.873%.
The same measure for `CCOCC(=O)NCc1ccc2c(c1)cc(C)n2C`: 30.1% (active); for `CCc1ccc2c(c1)cc(CN(C(=S)Nc1ccccc1Cl)C1CC1)c1nnnn12`: -0.332%; for `CC(=O)c1sc(NC(=O)C2=NN(c3ccccc3)C(=O)CC2)nc1C`: -1.59%.
Next, `Cc1onc(-c2c(Cl)cccc2Cl)c1C(=O)NNC(=O)c1c(-c2c(Cl)cccc2Cl)noc1C`: 0.133%; `COc1ccc(NC(=O)c2cc(-c3ccc(C)cc3)on2)cc1`: -0.468%; `Cc1cc(C)c2c3c(sc2n1)C(c1ccccc1)C(C#N)=C(N)O3` (stereo not drawn): -1.99%.
With `COC(=O)c1nc(NC(=O)c2ccc(C(C)(C)C)cc2)n[nH]1`, the inhibition is 32.8% (active).
For the molecule `CCC1=C(C(=O)OC)C(c2cc(OC)ccc2OC)C(C#N)=C(N)O1` (stereo not drawn), the inhibition is -1.35%.
Turning to `O=C(CCN1C(=O)/C(=C/c2cccs2)SC1=S)NNC(=O)c1cccc(O)c1`, the inhibition was -2.74%.
Next, `Cc1cccc(NC(=O)c2nc(S(=O)(=O)Cc3ccccc3)ncc2Cl)c1`: 78% (active); `Cc1nnc(SCC(=O)N2CCOCC2)[nH]c1=O`: -0.0115%.
The same measure for `COc1cc(C(=O)NCc2ccc3c(c2)cc(C)n3C)cc(OC)c1OC`: 1.47%; for `CCOC(=O)C(C)n1cnc2c(nnn2-c2ccc(F)cc2)c1=O` (stereo not drawn): -0.542%; for `O=C1CC(c2ccccc2)=NN1c1ccc([N+](=O)[O-])cc1`: 54.9% (active).
For the molecule `Cc1ccc(CS(=O)(=O)c2ncc(Cl)c(C(=O)Nc3nnc(C)s3)n2)cc1`, the inhibition is 61% (active).
In the case of `Cc1nn(-c2ccccc2)c2c1C(c1ccc(F)cc1)C(C#N)=C(N)O2` (stereo not drawn), the inhibition was 43.3% (active).
Regarding `CC(C)CC(=O)Nc1nnc(S(=O)(=O)N(C)c2ccc(Cl)cc2)s1`, the inhibition was -1.1%.
Next, `Cn1c(=O)c2c(-c3cccc(Br)c3)c(C#N)c(N)nc2n(C)c1=O`: -11.9%; `O=C(CCl)N(Cc1cccc([N+](=O)[O-])c1)c1cccc(Cl)c1`: 88.1% (active).
The same measure for `COc1ccccc1C(=O)NNC(=O)CCN1C(=O)/C(=C\c2ccccc2)SC1=S`: 1.3%; for `CCOC(=O)c1nc(Nc2ccc(C(=O)OC)cc2)c2ccccc2n1`: -6.39%; for `COc1ccc(-c2cc(C(=O)Nc3ccccc3O)c3ccccc3n2)cc1`: -0.565%.
Next, `CC1=NNC(=O)C1CCC(=O)N/N=C\c1cccc(Cl)c1` (stereo not drawn): -2.34%.
For the molecule `Cc1cccc(NC(=S)Nc2ccc3cn[nH]c3c2)c1`, the inhibition was 3.44%.
